This is part of a sample that, as a whole, favours compounds with a hit. Of some 83,000 tested, about 20% had one in any assay.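 Assay: single dose, 48 h. Readout: percent growth (0 = no net growth; negative = cell death). Active: <10.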
What was measured:
Experiment in all cases: NCI-60 one-dose screen, 48 h (100 = growth as untreated, 0 = no growth, -100 = all killed)
Conditions in all cases: 10 µM unless noted
NCI-H23 lung = tested on: NCI-H23 lung
NCI-H226 lung = tested on: NCI-H226 lung
NCI-H322M lung = tested on: NCI-H322M lung
HOP-62 NSCLC = tested on: HOP-62 NSCLC
NCI-H460 lung = tested on: NCI-H460 lung
HOP-92 NSCLC = tested on: HOP-92 NSCLC
NCI-H522 lung = tested on: NCI-H522 lung
A549/ATCC NSCLC = tested on: A549/ATCC NSCLC
786-0 renal = tested on: 786-0 renal
COLO 205 colon = tested on: COLO 205 colon
DU-145 prostate = tested on: DU-145 prostate
K-562 leukemia = tested on: K-562 leukemia
MALME-3M melanoma = tested on: MALME-3M melanoma
MDA-MB-231 breast = tested on: MDA-MB-231 breast
RXF 393 renal = tested on: RXF 393 renal
SF-268 CNS = tested on: SF-268 CNS
SF-295 CNS = tested on: SF-295 CNS
SF-539 CNS = tested on: SF-539 CNS
UACC-257 melanoma = tested on: UACC-257 melanoma
M14 melanoma = tested on: M14 melanoma

Measured: growth

OCCCCCCNc1ncnc2cc(Cl)ccc12
inactive: NCI-H23 lung 95% | NCI-H226 lung 84.1% | NCI-H322M lung 105% | HOP-62 NSCLC 88.5% | NCI-H460 lung 94.2% | HOP-92 NSCLC 74.6% | NCI-H522 lung 87.8% | A549/ATCC NSCLC 95.6% | 786-0 renal 100% | COLO 205 colon 103% | DU-145 prostate 104% | K-562 leukemia 84.6% | MALME-3M melanoma 100% | MDA-MB-231 breast 99.7% | RXF 393 renal 116% | SF-268 CNS 97.2% | SF-295 CNS 99% | SF-539 CNS 92.8% | UACC-257 melanoma 90.7% | M14 melanoma 96.3%

CCCCC(CC)OC(=O)C(Br)CC (stereo not given)
inactive: NCI-H23 lung 92.7% | NCI-H226 lung 108% | NCI-H322M lung 101% | HOP-62 NSCLC 111% | NCI-H460 lung 109% | HOP-92 NSCLC 95.8% | NCI-H522 lung 103% | A549/ATCC NSCLC 103% | 786-0 renal 98.4% | COLO 205 colon 111% | DU-145 prostate 107% | K-562 leukemia 83.8% | MALME-3M melanoma 99.9% | MDA-MB-231 breast 112% | RXF 393 renal 114% | SF-268 CNS 98.1% | SF-295 CNS 97.5% | SF-539 CNS 98.7% | UACC-257 melanoma 104% | M14 melanoma 101%

CCOC(=O)c1ccc2c(c1)nc(-c1ccc(OCc3ccccc3)c(OC)c1)n2-c1cc(C(C)(C)C)[nH]n1
inactive: NCI-H23 lung 88.1% | NCI-H226 lung 91.6% | NCI-H322M lung 92.8% | HOP-62 NSCLC 91.4% | NCI-H460 lung 74.9% | HOP-92 NSCLC 93.5% | NCI-H522 lung 67.8% | A549/ATCC NSCLC 59.3% | 786-0 renal 98.7% | COLO 205 colon 67.4% | DU-145 prostate 89.9% | K-562 leukemia 55.4% | MALME-3M melanoma 99.2% | MDA-MB-231 breast 109% | RXF 393 renal 83.6% | SF-268 CNS 88.1% | SF-295 CNS 35.8% | SF-539 CNS 88.2% | UACC-257 melanoma 101% | M14 melanoma 95.4%

COc1ccc(/C=C2\N=C(c3ccccc3)N(C(=O)c3ccccc3O)NC2=O)cc1
inactive: NCI-H23 lung 89.7% | NCI-H226 lung 101% | NCI-H322M lung 105% | HOP-62 NSCLC 99.1% | NCI-H460 lung 98.7% | HOP-92 NSCLC 75.5% | NCI-H522 lung 100% | A549/ATCC NSCLC 97.3% | 786-0 renal 89.8% | COLO 205 colon 112% | DU-145 prostate 110% | K-562 leukemia 86.5% | MALME-3M melanoma 89.9% | MDA-MB-231 breast 84.6% | RXF 393 renal 105% | SF-268 CNS 108% | SF-295 CNS 92.9% | SF-539 CNS 95.3% | UACC-257 melanoma 110% | M14 melanoma 98.8%

Reference: PubChem BioAssay (NCI)
